Test results published in PubChem BioAssay (NCI).
Compounds without any hit were thinned out: in the full panel of roughly 83,000, 20% have a hit.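 For each line, cells grew in 96-well plates with the test compound present at a single concentration for 48 hours.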 Values without a mark were called inactive. The source made the active and inactive calls. Rule for the calls: active = growth percent below 10; inactive = the rest.

Tested on: HL-60(TB) leukemia
Assay: NCI-60 one-dose screen, 48 h (100 = growth as untreated, 0 = no growth, -100 = all killed)
Conditions: 10 µM unless noted

SMILES | growth
C=C1CCC2C3(C)COC(c4ccccc4F)OC3CCC2(C)C1CC(O)C1=CCOC1=O (stereo not given) | 70.5%
Nc1cc2ccccc2c(=O)n1NC(=O)c1ccccc1 | 101%
CN(CCSSCCN1CCOCC1)C(=O)Oc1cc2c(c3ccccc13)[C@H](CCl)CN2C(=O)c1cc2cc(OCCCN3CCC3)ccc2[nH]1 | -45.8% (active)
COc1ccc(C(=O)/C=C/c2ccc3c(c2)OCCO3)cc1S(N)(=O)=O | 95.1%
Cc1ccc2c(c1)nc(-c1ccccc1)n2CC(=O)N=Nc1c(O)[nH]c2ccc(Br)cc12 | 7.86% (active)
